Inconclusive results are not listed. Where a call stands in place of a potency, no number is given. Activity calls are given as the source filed them. Calls come from the whole dose curve; as a rule, active = well fitted cell-killing curve with a large enough effect; inconclusive = small, poorly fitted or top-dose-only effect, or effect the other way; inactive = flat fitted curve, though single readings scatter.
Test system: CAOV3
Assay: Primary qHTS to identify gynecologic anti-cancer compounds using libraries of approved drugs and bioactive compounds (AID 1345084); note: nearly all actives have a fitted effect of over 55% in size
Details: Gynecologic cancer cell panel viability, ATPlite luminescence, 48 h; series mostly up to 57.5 µM
Source text: National Center for Advancing Translational Sciences [NCATS] Assay Overview: Chemotherapeutic drug responses vary from cancer to cancer and from patient to patient. These variations could be caused by a number of factors including patient genomic background, tumor mutations, tumor heterogeneity, and aspects of drug treatment. Chemotherapeutic drug resistance is also a common issue and can lead to ineffective treatment and patient death. Here we have profiled the cell killing effects of thousands of compounds to characterize the responses in three gynecological cancers, identify cancer-selective compounds, and understand the diversity of responses to these compounds from pan-cancer suppressors to single cell line selective compounds. In this assay, we screened a 7,914 compound drug library that included approved drug and bioactive compounds in six ovarian, three cervical, and […] placental cancer cell lines using the ATPlite assay for cell viability. […] The cervical cancer cell lines included HeLa, Ca Ski, and C-33 A. The placental cancer cell lines included JEG-3. HEK 293T cells were used as the control cell line to determine the selectivity index. ATPlite is a luminescence based assay reliant on the conversion of a luciferase substrate to light in the presence of ATP. As a cytotoxic compound will suppress growth and decrease the number of cells, the concentration of ATP will decrease, and less light signal will be detected in the well.
Assay Protocol Summary: 1,000 cells in 4 uL of media were dispensed into white, solid bottom 1536-well plates using a Multidrop Combi (Thermo Scientific). The Assay plates were incubated for 16 hours at 37 C with 5% CO2 in assay plates, followed by the addition of 23 nL of DMSO or drug dissolved in DMSO. Each compound was assayed in five concentrations (0.092, 0.46, 2.3, 11.5, and 57.5 uM), using the automated Wako 1536 Pin Tool workstation and incubated at 37 C with 5% CO2 48 hours. 4 uL of ATPlite, the ATP monitoring reagent, was then added to the each well of the assay plates using the Multidrop Combi reagent dispenser followed by incubation for 15 minutes at room temperature. The resulting luminescence was measured using the ViewLux plate reader.
Potency is the fitted concentration of half-maximal effect.

| SMILES | Potency |
| --- | --- |
| Cc1cnc(-c2cnc(NCCNc3ccc(C#N)cn3)nc2-c2ccc(Cl)cc2Cl)[nH]1 | inactive |
| COc1ccc2c(OCc3nnc4ccc(-c5ccccc5)nn34)ccnc2c1 | inactive |
| Cc1c(Cn2c(C)nc3c(C(=O)O)cc(N4CCOCC4)cc32)cccc1C(F)(F)F | inactive |
| COc1cc2c(Oc3ccc(-c4cnc(Nc5ccc(F)cc5)n(C)c4=O)cc3F)ccnc2cc1OCCCN1CCOCC1 | inactive |
| Clc1cccc(-c2nnnn2Cc2cccnc2)c1Cl | inactive |
| OCCCNc1cc(-c2ccnc(Nc3cccc(Cl)c3)n2)ccn1 | inactive |
| CCn1cc(-c2ccnc3[nH]c(-c4cccc(CN(C)C)c4)cc23)c(-c2ccc(NC(=O)N(C)C)cc2)n1 | inactive |
| O=C(c1cncc(Br)c1)N1CCC(N2CCCC2)CC1 | inactive |
| CNC(=O)c1cc(Oc2ccc(NC(=O)Nc3cc(C(C)(C)C)nn3-c3ccc4ncccc4c3)c(F)c2)ccn1 | inactive |
| CC(C)c1noc(N2CCC(COc3ccc(-c4ccc(S(C)(=O)=O)cc4)nc3)CC2)n1 | inactive |
| Cc1cn2cc(C(=O)N(C)CCO)cc(N[C@@H]3CCOc4cccc(C)c43)c2n1 | inactive |
| C#Cc1cccc(Nc2ncnc3cc(OC)c(OCCCCCCC(=O)NO)cc23)c1 | 7.94 µM (active) |
| CS(=O)(=O)N1CCN(Cc2cc3nc(-c4cccc5[nH]ncc45)nc(N4CCOCC4)c3s2)CC1 | inactive |
| Cc1cc(Nc2ncnc3ccc(-c4ccc(CNCCS(C)(=O)=O)o4)cc23)ccc1Oc1ccn2ncnc2c1 | inactive |
| CC(O)C1C(=O)N2C(C(=O)O)=C(SC3CNC(C(=O)N(C)C)C3)C(C)C12 (stereo not given) | inactive |
| Clc1ccc2ncc(-c3cccc(NC4CNC4)n3)n2c1 | inactive |
| CCCCCN(CCC12CC3CC(CC(C3)C1)C2)C(=O)NCCCc1ccncc1 | inactive |
| C1Cc2[nH]nc(-c3nn[nH]n3)c2C1 | inactive |
| Cn1cc(-c2ccncc2)c(-c2ccc(OCc3ccc4ccccc4n3)cc2)n1 | inactive |
| CC(C)c1cc(C(=O)N2Cc3ccc(CN4CCN(C)CC4)cc3C2)c(O)cc1O | 3.98 µM (active) |

| SMILES | Potency |
| --- | --- |
| Cc1coc2c1C(=O)C(=O)c1c-2ccc2c1CCCC2(C)C | inactive |
| CCCCOc1c(C(=O)c2c(F)cc(C)cc2F)cnc2n[nH]cc12 | inactive |
| COC(=O)Nc1nc2ccc(C(=O)c3ccc(F)cc3)cc2[nH]1 | inactive |
| C=CC(=O)Nc1cc2c(Nc3ccc(F)c(Cl)c3)ncnc2cc1OCCCN1CCOCC1 | 10 µM (active) |
| CN(C)CC(C)(C)CNc1nn2c(-c3ccccc3)nnc2cc1C1CCC1 | inactive |
| CC(=O)Nc1sc2c(c1-c1nc3ccccc3s1)CNC2 | inactive |
| O=C1CCC[C@@H]2[C@H]3CCC[N+]4([O-])CCC[C@@H](CN12)[C@@H]34 (stereo not given in full) | inactive |
| Cc1c(C)n(Cc2ccc(-c3ccccc3C(=O)O)cc2)c2ccc(C(=O)N[C@@H](C)c3ccc([N+](=O)[O-])cc3)cc12 | inactive |
| CC1COC2(CCN(c3nc(=O)c4cc(C(F)(F)F)cc([N+](=O)[O-])c4s3)CC2)O1 (stereo not given) | inactive |
| CC(C)c1nn(-c2c(Cl)cccc2Cl)c2nc(Cc3ccc(OCCO)cc3)[nH]c(=O)c12 | 0.158 µM (active) |
| C[C@]12CC[C@H](O)CC1=CCC1C2CC[C@]2(C)C(n3cnc4ccccc43)=CCC12 (stereo not given in full) | inactive |
| CC(C)Nc1cc(C(F)(F)F)cc2nc(NC(=O)c3cccnc3)nn12 | inactive |
| CC1(C)CCC(c2ccc(Cl)cc2)=C(CN2CCN(c3ccc(C(=O)NS(=O)(=O)c4ccc(N[C@H](CCN5CCOCC5)CSc5ccccc5)c(S(=O)(=O)C(F)(F)F)c4)cc3)CC2)C1 | 12.6 µM (active) |
| OCc1ccc(-c2ccc(-c3ccc(CO)s3)o2)s1 | 0.199 µM (active) |
| Cc1cn(-c2cc(NC(=O)c3ccc(C)c(Nc4nccc(-c5cccnc5)n4)c3)cc(C(F)(F)F)c2)cn1 | inactive |
| N#Cc1c(O)c2c(-c3ccc(-c4ccccc4O)cc3)csc2[nH]c1=O | inactive |
| COc1ccc2c(c1)CC[C@@H](CN(C)CC(=O)O)[C@H]2c1ccccc1 | inactive |
| NC1(Cc2ccc(Cl)cc2)CCN(c2ncnc3[nH]ccc23)CC1 | inactive |
| Cc1ccc(NC(=O)C2(c3ccc4c(c3)OC(F)(F)O4)CC2)nc1-c1cccc(C(=O)O)c1 | inactive |
| CC[C@@H]1C(=O)N(C)c2cnc(Nc3ccc(C(=O)NC4CCC(N5CCN(CC6CC6)CC5)CC4)cc3OC)nc2N1C(C)C (stereo not given in full) | 12.6 µM (active) |

Reference: PubChem BioAssay (NCATS)
